# Measurements as given in article PMC7862700, “An all-to-all approach to the identification of sequence-specific readers for epigenetic DNA modifications on cytosine”.
# How the values were obtained:
# Test in all cases: DAPPL (digital affinity profiling via proximity ligation, sequencing); 10 mM Tris-HCl pH 7.5, 50 mM NaCl, 1 mM DTT, 4% glycerol, room temperature, 30 min; GST-TFs on glutathione beads, 16-mer random dsDNA library, 0.1% formaldehyde crosslink after washing; high values mean tight binding
# Details in all cases: protein: recombinant; tags: N-terminal GST; dsDNA, one strand shown
# ELF4 = ELF4 (Homo sapiens, UniProt Q99607 1-663)
# Method in brief: (§1)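 Human transcription factors fused to GST were expressed in yeast, captured on glutathione beads, given DNA barcodes and pooled with a GST-only negative control. Pools were incubated with 200 nmole of a 16-mer random double-stranded DNA library in Tris/NaCl/DTT/glycerol buffer at room temperature for 30 min. They were then washed, crosslinked with 0.1% formaldehyde, proximity-ligated (BsaI/T4 ligase, 1 h, 37 °C), PCR-amplified and sequenced on an Illumina NextSeq500. Binding signal is each 6-mer's read frequency for a factor divided by its frequency for the GST control.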
# ELK4 = target: T1, ELK4 (Homo sapiens, UniProt P28324-2 1-405)
# T1 sequence: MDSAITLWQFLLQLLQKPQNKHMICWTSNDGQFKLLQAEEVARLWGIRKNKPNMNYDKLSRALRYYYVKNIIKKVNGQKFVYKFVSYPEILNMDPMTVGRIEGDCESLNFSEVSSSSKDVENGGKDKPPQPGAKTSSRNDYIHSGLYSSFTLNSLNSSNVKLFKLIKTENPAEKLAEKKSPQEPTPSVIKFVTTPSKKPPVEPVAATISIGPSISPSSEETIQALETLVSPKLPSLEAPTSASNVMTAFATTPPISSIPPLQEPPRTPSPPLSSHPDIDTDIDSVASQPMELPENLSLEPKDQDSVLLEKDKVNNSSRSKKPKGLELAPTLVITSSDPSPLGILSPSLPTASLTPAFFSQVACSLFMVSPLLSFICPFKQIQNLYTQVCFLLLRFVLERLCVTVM
# Method in brief: as §1
# ETV2 = target: T2, ETV2 (Homo sapiens, UniProt O00321 1-342)
# T2 sequence: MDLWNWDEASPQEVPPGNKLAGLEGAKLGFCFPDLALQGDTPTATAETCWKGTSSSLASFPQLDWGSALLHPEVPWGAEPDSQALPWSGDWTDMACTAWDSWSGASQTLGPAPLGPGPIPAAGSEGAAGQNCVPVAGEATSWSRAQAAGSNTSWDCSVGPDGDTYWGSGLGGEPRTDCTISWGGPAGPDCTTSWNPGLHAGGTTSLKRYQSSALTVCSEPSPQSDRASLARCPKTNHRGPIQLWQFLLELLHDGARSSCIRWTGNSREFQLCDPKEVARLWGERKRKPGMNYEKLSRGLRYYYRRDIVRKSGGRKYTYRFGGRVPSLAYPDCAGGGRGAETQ
# Method in brief: as §1
# ELF3 = target: T3, ELF3 (Homo sapiens, UniProt P78545 1-371)
# T3 sequence: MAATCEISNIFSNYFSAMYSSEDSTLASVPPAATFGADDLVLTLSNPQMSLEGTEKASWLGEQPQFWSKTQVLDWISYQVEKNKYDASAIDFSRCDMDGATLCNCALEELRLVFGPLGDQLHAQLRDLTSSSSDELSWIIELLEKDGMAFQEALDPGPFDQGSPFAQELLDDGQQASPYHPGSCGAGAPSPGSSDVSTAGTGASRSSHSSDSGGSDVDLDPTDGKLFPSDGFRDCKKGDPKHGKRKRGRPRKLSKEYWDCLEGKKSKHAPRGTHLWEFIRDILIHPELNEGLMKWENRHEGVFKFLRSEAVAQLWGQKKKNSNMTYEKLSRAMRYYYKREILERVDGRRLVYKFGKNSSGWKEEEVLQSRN
# Method in brief: as §1
# ERF = target: T4, ERF (Homo sapiens, UniProt P50548 1-548)
# T4 sequence: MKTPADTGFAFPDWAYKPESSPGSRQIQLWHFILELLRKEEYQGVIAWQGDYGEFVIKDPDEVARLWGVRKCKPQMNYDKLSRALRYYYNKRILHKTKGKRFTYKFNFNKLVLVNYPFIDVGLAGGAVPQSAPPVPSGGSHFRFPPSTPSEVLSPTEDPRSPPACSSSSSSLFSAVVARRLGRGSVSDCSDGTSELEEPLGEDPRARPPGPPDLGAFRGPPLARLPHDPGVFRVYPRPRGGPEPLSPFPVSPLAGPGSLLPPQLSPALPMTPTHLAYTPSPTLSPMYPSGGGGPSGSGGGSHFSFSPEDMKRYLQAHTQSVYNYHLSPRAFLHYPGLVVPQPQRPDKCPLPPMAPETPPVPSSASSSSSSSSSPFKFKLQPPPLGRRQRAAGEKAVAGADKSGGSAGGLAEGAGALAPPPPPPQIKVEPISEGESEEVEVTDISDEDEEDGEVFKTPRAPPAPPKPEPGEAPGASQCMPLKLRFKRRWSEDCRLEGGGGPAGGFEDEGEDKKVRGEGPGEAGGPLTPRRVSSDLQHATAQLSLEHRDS
# Method in brief: as §1
# ETV3L = target: T5, ETV3L (Homo sapiens, UniProt Q6ZN32 1-361)
# T5 sequence: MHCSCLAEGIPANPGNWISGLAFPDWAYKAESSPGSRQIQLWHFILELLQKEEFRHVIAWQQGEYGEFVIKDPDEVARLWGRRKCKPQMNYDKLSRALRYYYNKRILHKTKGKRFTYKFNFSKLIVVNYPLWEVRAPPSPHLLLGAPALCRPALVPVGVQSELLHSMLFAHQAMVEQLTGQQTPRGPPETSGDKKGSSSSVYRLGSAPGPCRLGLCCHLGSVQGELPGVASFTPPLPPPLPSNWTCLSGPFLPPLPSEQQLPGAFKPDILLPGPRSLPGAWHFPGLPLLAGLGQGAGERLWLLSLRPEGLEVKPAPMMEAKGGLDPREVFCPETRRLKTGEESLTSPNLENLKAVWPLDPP
# Method in brief: as §1
# ETS2 = target: T6, ETS2 (Homo sapiens, UniProt P15036 1-469)
# T6 sequence: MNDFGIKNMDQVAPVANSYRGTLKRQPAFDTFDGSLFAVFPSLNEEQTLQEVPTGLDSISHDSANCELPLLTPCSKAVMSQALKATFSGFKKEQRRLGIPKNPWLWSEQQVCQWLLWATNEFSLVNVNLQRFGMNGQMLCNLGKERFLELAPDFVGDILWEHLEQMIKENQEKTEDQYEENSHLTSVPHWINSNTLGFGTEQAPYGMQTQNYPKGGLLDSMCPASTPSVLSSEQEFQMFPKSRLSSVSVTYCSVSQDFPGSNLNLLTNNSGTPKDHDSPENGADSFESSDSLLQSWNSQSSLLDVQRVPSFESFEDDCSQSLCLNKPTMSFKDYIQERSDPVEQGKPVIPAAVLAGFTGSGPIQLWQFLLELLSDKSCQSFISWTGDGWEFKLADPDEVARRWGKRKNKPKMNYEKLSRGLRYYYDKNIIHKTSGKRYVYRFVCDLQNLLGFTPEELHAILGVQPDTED
# Method in brief: as §1
# ETV7 = target: T7, ETV7 (Homo sapiens, UniProt Q9Y603 1-341)
# T7 sequence: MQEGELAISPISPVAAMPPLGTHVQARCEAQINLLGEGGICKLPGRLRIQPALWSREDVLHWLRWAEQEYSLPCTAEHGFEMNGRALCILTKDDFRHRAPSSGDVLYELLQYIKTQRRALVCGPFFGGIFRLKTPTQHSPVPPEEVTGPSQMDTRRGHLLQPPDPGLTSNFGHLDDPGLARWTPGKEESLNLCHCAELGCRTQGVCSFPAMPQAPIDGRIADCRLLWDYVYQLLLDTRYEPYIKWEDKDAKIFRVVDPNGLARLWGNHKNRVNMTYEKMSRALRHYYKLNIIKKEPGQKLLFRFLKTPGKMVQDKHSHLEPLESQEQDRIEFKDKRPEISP
# Method in brief: as §1
# ETV3 = target: T8, ETV3 (Homo sapiens, UniProt P41162-2 1-143)
# T8 sequence: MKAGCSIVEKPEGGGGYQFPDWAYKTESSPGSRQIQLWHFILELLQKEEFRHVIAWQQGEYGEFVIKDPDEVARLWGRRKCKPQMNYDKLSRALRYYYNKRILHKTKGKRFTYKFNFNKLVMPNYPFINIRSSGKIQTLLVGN
# Method in brief: as §1
# ETV6 = ETV6 (Homo sapiens, UniProt P41212 1-452)
# Method in brief: as §1
# ETV6, sequence (P41212 whole entry): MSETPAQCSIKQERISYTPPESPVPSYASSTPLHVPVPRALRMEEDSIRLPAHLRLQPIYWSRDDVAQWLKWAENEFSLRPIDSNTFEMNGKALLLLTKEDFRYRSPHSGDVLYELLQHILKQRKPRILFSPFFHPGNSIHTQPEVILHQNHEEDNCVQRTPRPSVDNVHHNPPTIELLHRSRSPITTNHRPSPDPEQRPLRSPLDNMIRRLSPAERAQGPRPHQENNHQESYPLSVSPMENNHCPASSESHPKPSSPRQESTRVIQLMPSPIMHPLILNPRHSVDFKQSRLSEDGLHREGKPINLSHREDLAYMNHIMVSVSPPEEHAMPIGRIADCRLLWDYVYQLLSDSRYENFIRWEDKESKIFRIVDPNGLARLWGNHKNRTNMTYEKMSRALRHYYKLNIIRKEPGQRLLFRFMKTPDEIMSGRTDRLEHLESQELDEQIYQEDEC
# ELF4, sequence (Q99607 whole entry, the tested form may be a part): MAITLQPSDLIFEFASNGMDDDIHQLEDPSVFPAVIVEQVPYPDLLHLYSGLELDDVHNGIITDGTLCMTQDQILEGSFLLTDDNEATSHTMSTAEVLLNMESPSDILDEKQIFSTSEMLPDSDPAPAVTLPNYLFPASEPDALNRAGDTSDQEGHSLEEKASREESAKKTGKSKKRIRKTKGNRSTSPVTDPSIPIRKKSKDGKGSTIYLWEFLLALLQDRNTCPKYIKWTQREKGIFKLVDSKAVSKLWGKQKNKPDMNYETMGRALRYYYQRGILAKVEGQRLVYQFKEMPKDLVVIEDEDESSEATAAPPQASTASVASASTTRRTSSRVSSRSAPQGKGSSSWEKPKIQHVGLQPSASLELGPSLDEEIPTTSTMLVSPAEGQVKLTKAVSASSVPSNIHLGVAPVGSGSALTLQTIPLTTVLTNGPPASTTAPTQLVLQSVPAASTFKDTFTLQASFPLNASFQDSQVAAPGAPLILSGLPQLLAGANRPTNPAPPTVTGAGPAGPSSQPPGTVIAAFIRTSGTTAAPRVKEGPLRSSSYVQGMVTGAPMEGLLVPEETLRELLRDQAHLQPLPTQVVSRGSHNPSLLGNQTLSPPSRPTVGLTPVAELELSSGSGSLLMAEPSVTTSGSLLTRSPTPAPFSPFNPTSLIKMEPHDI
sequence,measurement,setting,value
TTAGAT,binding signal,ELF4,"1.12 fold enrichment (6-mer frequency, TF over GST control)"
same,binding signal,ELK4,"1.23 fold enrichment (6-mer frequency, TF over GST control)"
same,binding signal,ETV2,"1.16 fold enrichment (6-mer frequency, TF over GST control)"
same,binding signal,ELF3,"1.05 fold enrichment (6-mer frequency, TF over GST control)"
same,binding signal,ERF,"1.21 fold enrichment (6-mer frequency, TF over GST control)"
same,binding signal,ETV3L,"1.04 fold enrichment (6-mer frequency, TF over GST control)"
same,binding signal,ETS2,"1.01 fold enrichment (6-mer frequency, TF over GST control)"
same,binding signal,ETV7,"1.03 fold enrichment (6-mer frequency, TF over GST control)"
same,binding signal,ETV3,"1.07 fold enrichment (6-mer frequency, TF over GST control)"
same,binding signal,ETV6,"1.03 fold enrichment (6-mer frequency, TF over GST control)"
